TGFb inhibitor – inhibitors of TGF-b signaling. 1.2% of 410,000 active. AID 588855. HepG2 CAGA-GFP TGF-b/SMAD3 reporter, GFP fluorescence, 18 h; TGF-beta stimulated, 500 pg/mL final. Potency, µM (doses to about 46.1 µM), actives largely listed as inhibitors; note: nearly all actives have a fitted effect of over 65% in size
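Cell-based qHTS in HEPG2 carrying a CAGA-GFP Smad reporter; compounds added before 500 pg/mL final TGF-beta, 18 h incubation at 37 degrees C, GFP fluorescence quantified per cell by imaging cytometry.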
ATXN2 expr inh – inhibitors of ATXN2 expression | HEK-293 ATXN2-luciferase reporter, luminescence, 24 h | 0.72% of 360,000 active | Potency, µM (series often up to 57 µM), usual class: inhibitors; note: nearly all actives have a fitted effect of over 55% in size
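qHTS (up to 57 uM final) was run with 24 h compound exposure of reporter cells at 37 °C. Each well was multiplexed: SteadyGlo luminescence measured ATXN2-luciferase expression after a fluorogenic Gly-Phe-AFC viability readout (25 uM final).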
HttQ103 aggreg – mutant huntingtin aggregation inhibition; 1.1% of 220,000 active; PC12 HttQ103-GFP aggregates, Acumen cytometry, 40 h; Potency, µM (titrated, usually from 46.1 µM), usual class: inhibitors; note: nearly all actives have a fitted effect of over 60% in size
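Read-out: GFP aggregate count by laser scanning cytometer (488 nm excitation, 500-530 nm emission, 1–25 µm objects >6 SD above background). Cells: PC12, inducible HTTex1-Q103-GFP, 100 nM tebufenozide; compounds titrated.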
HTT cytoprotect – Huntington cell model cytoprotection by ATP luminescence; PC12 HTT-Q103 induced, cytoprotection, ATP luminescence, 40 h; Potency, µM (series often up to 56.4 µM), most hits filed as activators; 0.14% of 230,000 active; AID 1471; note: nearly all actives have a fitted effect of over 45% in size
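Readout: ATPlite luminescence (ATP level). Model: stable PC12, inducible Htt exon1 Q103-GFP. Inducer: tebufenozide, 100 nM final. Compounds: dose series. No G418 in medium.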
ATXN viability – reduces viability in counter-screen for ATXN expression inhibitors. Potency, µM (series often up to 56.7 µM), hits mostly cytotoxic. S2 cells (HEK-293 line with an ATXN2-luciferase reporter) viability, CellTiter-Fluor protease fluorescence, 24 h. 0.49% of 400,000 active; note: nearly all actives have a fitted effect of over 40% in size
HepG2 tox-1 – kills HepG2 cells in TGF-b inhibitor counter-screen; 0.76% of 410,000 active; Potency, µM (series often up to 46.1 µM), hits mostly cytotoxic; HepG2 CAGA-GFP viability, ATP luminescence, 18 h
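HepG2 CAGA-GFP cells (1000/well, DMEM with 1% FBS) received compound, then TGF-beta at 500 pg/mL final, and were incubated 18 hours at 37 degrees C. Viability was read by CellTiter-Glo luminescence. Media-only wells were set as complete cell-killing and DMSO as no toxicity.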
TGFb confirm – confirmation of TGF-b signaling inhibitors in HepG2 reporter cells; shares compounds with TGFb inhibitor; HepG2 CAGA-GFP TGF-b reporter, GFP fluorescence, 18 h; cells stimulated with TGF-beta, 500 pg/mL; Potency, µM (titrated, usually from 46.1 µM), actives largely listed as inhibitors; 63% of 1,600 active; AID 720534; note: nearly all actives have a fitted effect of over 65% in size
HepG2 tox-2 – counter-screen for TGF-b inhibitors: cytotoxicity in HepG2 cells. shares compounds with TGFb inhibitor. HepG2 CAGA-GFP viability, ATP luminescence, 18 h; cells stimulated with TGF-beta, 500 pg/mL. Potency, µM (top dose mostly 46.1 µM), actives largely listed as inhibitors. 27% of 1,600 active. AID 720535; note: nearly all actives have a fitted effect of over 70% in size
CCL64 TGFb inh – TGF-b inhibition, CCL64 orthogonal assay; shares compounds with TGFb inhibitor; CCL64 CAGA-GFP reporter, TGF-b stimulated, GFP fluorescence, 18 h; Potency, µM (series often up to 46.1 µM), actives largely listed as inhibitors; 41% of 1,600 active; AID 720536; note: nearly all actives have a fitted effect of over 65% in size
TGFb COP inh – validation of TGF-b inhibitors in HepG2 COP promoter reporter; Potency, µM (titrated, usually from 46.1 µM), hits mostly inhibitors; HepG2 COP-GFP TGF-b reporter, GFP fluorescence, 18 h; cells stimulated by added recombinant TGF-beta; AID 720537; shares compounds with TGFb inhibitor; 3% of 1,600 active; note: nearly all actives have a fitted effect of over 70% in size
A number is an active result; ! = not active in a repeat; [ ] = another dose, or the depositor's remark. An excerpt weighted towards active compounds, which were near 2.8% of everything screened. Calls come from the whole dose curve; as a rule, active = well fitted curve in the direction sought with a large enough effect; inconclusive = small, poorly fitted or top-dose-only effect, or another doubt; inactive = no such curve, though single readings can be large; an effect the other way counts as inactive or inconclusive.

Results for CC(C)(C)OC(=O)N1CCC(NC(=O)c2[nH]cnc2C(=O)Nc2ccccc2)CC1 ?
TGFb inhibitor: 12.6µM; ATXN2 expr inh: inconclusive; ATXN viability: inconclusive; HepG2 tox-1: inactive; TGFb confirm: inconclusive; HepG2 tox-2: inconclusive; CCL64 TGFb inh: inconclusive; TGFb COP inh: inactive

What do the screens show for `CCCS(=O)(=O)c1ccc(COC(=O)c2ccc(NC(C)=O)cc2)cc1`?
TGFb inhibitor: inconclusive; ATXN2 expr inh: inactive; HttQ103 aggreg: inactive[9.22 µM]; HTT cytoprotect: inactive; ATXN viability: inactive; HepG2 tox-1: inactive; TGFb confirm: inactive; HepG2 tox-2: inactive; CCL64 TGFb inh: inactive; TGFb COP inh: inactive

Results for CC(=O)Oc1ccc2ccccc2c1C(NC(=O)Cc1ccccc1)c1ccccc1 (stereo unspecified) ?
TGFb inhibitor: 10µM; ATXN2 expr inh: inconclusive; HttQ103 aggreg: inconclusive; HTT cytoprotect: inactive[10 µM]; ATXN viability: inconclusive; HepG2 tox-1: inactive; TGFb confirm: 29µM; HepG2 tox-2: inconclusive; CCL64 TGFb inh: inconclusive; TGFb COP inh: inactive

What do the screens show for `CCOc1ccc(CCN2C(=S)N([C@@H](Cc3ccc(O)cc3)CN3CCC[C@@H]3CN3C(=S)NC[C@@H]3CC(C)C)C[C@@H]2CC(C)C)cc1`?
TGFb inhibitor: 4.5µM; ATXN2 expr inh: inconclusive; ATXN viability: inconclusive; HepG2 tox-1: inactive; TGFb confirm: inconclusive; HepG2 tox-2: inactive; CCL64 TGFb inh: 16µM; TGFb COP inh: inactive

Results for COc1ccc(NS(=O)(=O)c2cc(NC(=O)CNC(=O)c3cccc(OC)c3)ccc2C)cc1 ?
TGFb inhibitor: inconclusive; ATXN2 expr inh: inactive; HttQ103 aggreg: inactive; HTT cytoprotect: inactive[10 µM]; ATXN viability: inactive; HepG2 tox-1: inactive; TGFb confirm: inconclusive; HepG2 tox-2: inactive; CCL64 TGFb inh: inconclusive; TGFb COP inh: inactive

Results for OCC1OC(n2cnc3c(NCc4ccco4)ncnc32)C(O)C1O (stereo unspecified) ?
TGFb inhibitor: 5µM; ATXN2 expr inh: inconclusive; ATXN viability: inconclusive; HepG2 tox-1: inactive; TGFb confirm: 5.8µM; HepG2 tox-2: 18µM; CCL64 TGFb inh: 12µM; TGFb COP inh: inactive

Results for CC1CCN(C(=O)c2[nH]cnc2C(=O)NCc2ccc(CNC(=O)OC(C)(C)C)cc2)CC1 ?
TGFb inhibitor: inconclusive; ATXN2 expr inh: inactive; ATXN viability: inactive; HepG2 tox-1: inactive; TGFb confirm: inconclusive; HepG2 tox-2: inactive; CCL64 TGFb inh: inactive; TGFb COP inh: inactive

How did CN(C)c1cc(Nc2ccc(O)cc2)c([N+](=O)[O-])c2nonc12 do in these assays?
TGFb inhibitor: inactive; ATXN2 expr inh: inactive; HttQ103 aggreg: inactive[9.22 µM]; HTT cytoprotect: inactive[10 µM]; ATXN viability: inconclusive; HepG2 tox-1: inactive

What do the screens show for `Cc1nc(SCC(=O)O)c2oc3ccccc3c2n1`?
TGFb inhibitor: inactive; ATXN2 expr inh: inactive; HttQ103 aggreg: inactive; HTT cytoprotect: inactive; ATXN viability: inactive; HepG2 tox-1: inactive

What do the screens show for `CC(NC(=O)CC(c1ccccc1)c1cc(Cl)ccc1O)c1ccccc1` (stereo unspecified)?
TGFb inhibitor: 16µM; ATXN2 expr inh: inactive; HttQ103 aggreg: inactive; ATXN viability: inconclusive; HepG2 tox-1: inactive; TGFb confirm: inconclusive; HepG2 tox-2: 23µM; CCL64 TGFb inh: 18µM; TGFb COP inh: inactive

What do the screens show for `CC[N+]1(CC(=O)c2ccc(I)cc2)CCCCC1`?
TGFb inhibitor: inactive; HepG2 tox-1: inactive

What do the screens show for `Cc1ccc(-c2ccc(SCC(=O)Nc3ccc4c(c3)OCCO4)nn2)cc1`?
TGFb inhibitor: 3.16µM; ATXN2 expr inh: inactive; HttQ103 aggreg: inactive; HTT cytoprotect: inactive[10 µM]; ATXN viability: inconclusive; HepG2 tox-1: inactive; TGFb confirm: 20.6µM; HepG2 tox-2: inactive; CCL64 TGFb inh: inactive; TGFb COP inh: inactive

What do the screens show for `Cc1ccc2c(c1)nnn2C1CCN(S(=O)(=O)c2ccc(C(=O)O)cc2)CC1`?
TGFb inhibitor: inactive; ATXN2 expr inh: inactive; HttQ103 aggreg: inactive[9.22 µM]; HTT cytoprotect: inactive[10 µM]; ATXN viability: inactive; HepG2 tox-1: inactive

Results for CN1CCN(c2ccc(NC(=O)COc3cccc4ccccc34)cc2)CC1 ?
TGFb inhibitor: inactive; ATXN2 expr inh: inactive; ATXN viability: inactive; HepG2 tox-1: inactive

What do the screens show for `Cc1ccc2nc(/C(C#N)=C\c3ccc([N+](=O)[O-])o3)[nH]c2c1`?
TGFb inhibitor: inconclusive; ATXN2 expr inh: 5.6µM; HttQ103 aggreg: inconclusive; HTT cytoprotect: inactive; HepG2 tox-1: 5µM; TGFb confirm: 16µM; HepG2 tox-2: 6.5µM; CCL64 TGFb inh: 4.6µM; TGFb COP inh: inactive

What do the screens show for `C=CCn1c(SCC#N)nc2ccc(Cl)cc2c1=O`?
TGFb inhibitor: inactive; HepG2 tox-1: inactive

How did COc1cc(O)ccc1CN1CCc2nnc(C(C)NC(=O)c3cc(F)ccc3F)n2CC1 (stereo unspecified) do in these assays?
ATXN viability: inactive

What do the screens show for `CC(C)N1CCN(C(=O)c2cnn(-c3nccc(-c4ccc5c(c4)OCO5)n3)c2-c2ccco2)CC1`?
ATXN viability: inactive

How did COc1ccccc1Cc1c(-c2ccco2)nc2ccc(C)cn12 do in these assays?
TGFb inhibitor: 10µM; ATXN2 expr inh: inactive; ATXN viability: inconclusive; HepG2 tox-1: inactive; TGFb confirm: 16µM; HepG2 tox-2: inconclusive; CCL64 TGFb inh: inconclusive; TGFb COP inh: inactive

How did C1=C(CCNc2ncnc3c2[nH]c2ccccc23)CCCC1 do in these assays?
TGFb inhibitor: 3.5µM; ATXN2 expr inh: inconclusive; HttQ103 aggreg: inconclusive; HTT cytoprotect: inactive[10 µM]; ATXN viability: 14µM; HepG2 tox-1: inactive; TGFb confirm: inconclusive; HepG2 tox-2: 21µM; CCL64 TGFb inh: 6.5µM; TGFb COP inh: inactive

How did O=C(NCC1(N2CCOCC2)CCCC1)c1cnn(-c2ncc3c(n2)-c2ccccc2CC3)c1C1CC1 do in these assays?
ATXN viability: inactive

Screening results as filed in PubChem BioAssay.
